From PubChem BioAssay AID1851 (National Center for Advancing Translational Sciences (NCATS), 2009)
Where “and” joins values, the source holds several entries; their conditions need not be identical. Equal entries are not always repeated. Among all 16,000 compounds or so, about 4,000 (25%) were called active. About 26% were inconclusive and are not listed. The list is a sample of the results. Values without a mark were called inactive. Calls follow the shape of the dose curve; as a rule, active = well fitted curve in the direction sought with a large enough effect; inconclusive = small, poorly fitted or top-dose-only effect, or effect the other way; inactive = no such curve, though single readings can be large or run the other way.

Biological target: Cytochrome P450 2C9 (Homo sapiens) (UniProt P11712)
Sequence (P11712 whole entry, looked up): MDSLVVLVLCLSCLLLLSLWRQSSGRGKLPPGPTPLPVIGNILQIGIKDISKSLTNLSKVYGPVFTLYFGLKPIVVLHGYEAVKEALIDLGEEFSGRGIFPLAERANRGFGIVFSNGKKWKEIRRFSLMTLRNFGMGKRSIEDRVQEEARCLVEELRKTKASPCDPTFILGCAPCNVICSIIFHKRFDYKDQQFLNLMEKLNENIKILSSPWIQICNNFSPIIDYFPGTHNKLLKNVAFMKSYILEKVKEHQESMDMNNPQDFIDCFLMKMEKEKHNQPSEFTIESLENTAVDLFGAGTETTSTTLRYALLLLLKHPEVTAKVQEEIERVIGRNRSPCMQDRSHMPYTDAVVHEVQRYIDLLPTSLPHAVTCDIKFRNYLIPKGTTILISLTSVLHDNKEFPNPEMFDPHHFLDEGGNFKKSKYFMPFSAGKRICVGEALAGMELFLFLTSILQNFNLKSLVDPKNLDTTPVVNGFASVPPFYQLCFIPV
Assay: Cytochrome panel assay with activity outcomes
Details: recombinant CYP, pro-luciferin dealkylation, luminescence, p450-cyp2c9; series mostly up to 57.1 µM
% is scaled to controls: 0 for no effect and ±100 for the full control effect.

SMILES | AC50 | activity, negative = inhibition
COC(=O)c1sccc1NC(=O)CSc1ccccc1NS(=O)(=O)c1ccc(Cl)cc1 | 1.78 µM (active) | 
COC(=O)CCC(=O)NNC(=O)c1ccc(Br)cc1 | inactive | 
CO[C@H]1C[C@@H](O[C@@H]2[C@H](C)[C@H](O[C@@H]3O[C@@H](C)C[C@@H](N(C)C)[C@@H]3O)[C@H](C)C[C@]3(CO3)C(=O)[C@H](C)[C@H](O)[C@H](C)[C@H](C)OC(=O)[C@@H]2C)O[C@@H](C)[C@H]1O | inactive | 
CN(CC(=O)O)Cc1c(O)c(Cl)cc(Cl)c1Cl |  | 13.6% [at 11.4 µM]
N[C@H](CCCP(=O)(O)O)C(=O)O | inactive | 
CN(C)c1ncc2nc(-c3cccs3)c(=O)n(-c3ccccc3)c2n1 | inactive | 
CN(C)c1ccc2nc3c(C(=O)O)cc(=O)c(O)c-3oc2c1 |  | -29.4% [at 11.4 µM]
O=C(Nc1ccccc1)/C(=C\c1ccncc1)NC(=O)c1ccccc1 | 0.2 µM (active) | 
COc1ccc(-n2c(=O)c(-c3ccc(F)cc3)nc3cnc(OC)nc32)cc1 | inactive | 
Cc1c2cccc(Sc3ccccc3)c2c2c3c(cccc13)[S+](c1ccccc1)C2 (stereo not drawn) | 2.51 µM (active) | 
CC(=O)N[C@@H](c1ccccc1)[C@]1(C)C[C@H]1[C@@H](C)C(=O)Nc1ccc2ccccc2c1 | 6.31 µM (active) | 
CCOC(=O)N1CCN(C(=O)c2ccc3nc(SCc4ccc(F)cc4)n(C)c3c2)CC1 | 1.58 µM (active) | 
CC(C)n1nnc2ccccc2c1=O | inactive | 
c1ccc(CCNc2ccccn2)nc1 |  | -7.63% [at 11.4 µM]
CN[C@]1(C)[C@@H]2CC[C@@H](C2)C1(C)C | inactive | 
O=C(O)[C@H]1C[C@H](C(=O)O)N1 | inactive | 
O=C1c2cccc3cccc(c23)C(=O)N1CC1CCN(CC(O)COc2ccc3ccccc3c2)CC1 (stereo not drawn) | 0.891 µM (active) | 
CCCc1[nH]nc2c1C(c1ccncc1)C(C#N)=C(N)O2 (stereo not drawn) | 2.51 µM (active) | 
Cn1cc(-c2nc3cnc(N4CCNCC4)nc3n(C)c2=O)c2ccccc21 | 7.94 µM (active) | 
CN(C)CCCN=c1c2ccccc2n(C)c2[nH]c(=O)n(C)c(=O)c12 |  | -3.97% [at 11.4 µM]
CCc1ccc(NC(=S)N2CCN(c3cccc(C(F)(F)F)c3)CC2)cc1 | inactive | 

SMILES | AC50 | activity, negative = inhibition
O=C1CCCC=C1[C@@H](O)CCOC(c1ccccc1)(c1ccccc1)c1ccccc1 | 0.794 µM (active) | 
O=C(c1ccc(CN2CCc3ccccc3C2)cc1)N1CCc2ccccc2C1 | inactive | 
Cc1c(Nc2ncccc2C(=O)O)cccc1C(F)(F)F | inactive | 
CCOC(=O)C1=C(C)N=C2SC(C(=O)OC)=CC(=O)N2C1c1ccc(F)cc1 (stereo not drawn) | 7.08 µM (active) | 
CC1(C)O[C@@H]2O[C@H]([C@H](O)CO/N=C3/[C@H]4O[C@@H]4[C@@H](O)[C@H]4[C@H]3CCn3c(=O)n(-c5ccccc5)c(=O)n34)[C@@H](O)[C@@H]2O1 |  | 15.4% [at 11.4 µM]
N[C@](CC1c2ccccc2Oc2ccccc21)(C(=O)O)[C@@H]1C[C@@H]1C(=O)O | inactive | 
O=C(O)CCCCCn1c(SCC(=O)N2CCCC2)nc2ccsc2c1=O | inactive | 
Cc1cc(OC(=O)c2ccccc2Br)cc(=O)n1C | inactive | 
CCCc1ccc(C2C3=C(CC(C)(C)CC3=O)NC3=C2C(=O)c2ccccc23)cc1 (stereo not drawn) | 7.94 µM (active) | 
COc1cc(C)cc2c(-c3c(O)cc(O)c4c3C[C@H](C)N[C@@H]4C)cc(-c3cc(-c4c(O)cc(O)c5c4C[C@H](C)N[C@@H]5C)c4cc(C)cc(OC)c4c3O)c(O)c12 |  | -22.5% [at 11.4 µM]
Cc1cccc(NC(=O)C2(c3ccccc3)CC2(Cl)Cl)c1 (stereo not drawn) | 2 µM (active) | 
CCN1CCN(CCCNC(=O)C(NC(=O)C2CCC(C)CC2)C(C)C)CC1 (stereo not drawn) | inactive | 
COc1ccc(N2CCN(C(=S)Nc3cc(C)ccc3C)CC2)cc1 | inactive | 
Cc1cc(NS(=O)(=O)c2ccc(NC(=O)CN3C(=O)c4ccccc4C3=O)cc2)nc(C)n1 | inactive | 
COC(=O)[C@@]1(Cc2ccc(OC)cc2)[C@H]2c3cc(C(=O)N4CCCC4)n(CCc4c[nH]c5cc(F)ccc45)c3C[C@H]2CN1C(=O)c1ccccc1 | 3.16 µM (active) | 
Cc1nn(C)cc1C(C(=O)NC1CCCCC1)N(C(=O)Cc1cccs1)c1ccc(C(C)C)cc1 (stereo not drawn) | 25.1 µM (active) | 
CCCc1nc2sc3ccccc3c(=O)c2c(=O)n1CCOC | inactive | 
O=C(Cn1cccc1)NC1CCCCCC1 | inactive | 
Nc1ccccc1C#Cc1ccccc1 | 7.94 µM (active) and 14.1 µM (active) | 
CC[C@H]1CC[C@H]2[C@@H]3CC=C4C[C@H](OC(C)=O)[C@@H](N)C[C@@]4(C)[C@H]3CC[C@@]12C |  | 13.7% [at 11.4 µM]
C[n+]1ccccc1/C=N\O | inactive | 

SMILES | AC50 | activity, negative = inhibition
C[N+]1(C)CCC[C@@H](OC(=O)C(O)(c2ccccc2)c2ccccc2)C1 | inactive | 
CC(C)CC1CC(=O)OC1(C)C(=O)CSc1nc2ccccc2s1 (stereo not drawn) | 28.2 µM (active) | 
CCCCCOc1ccc(NC(=O)C(=O)NCCC2=CCCCC2)cc1 | inactive | 
Cn1c(SCC(=O)c2ccc3c(c2)Cc2ccccc2-3)nnc1-c1ccccc1 | 8.91 µM (active) | 
COc1cc(/C=N/NC(N)=O)c(Br)cc1OCC(=O)Nc1ccccc1C | 3.16 µM (active) | 
CN(C)CCCc1cc(C(=O)Nc2ccc(-c3ccncc3)cc2)ccc1O | inactive | 
COC(=O)C(C)(C(=O)OC)c1ccc([N+](=O)[O-])cn1 | inactive | 
O=C(CSCc1ccccc1)Nc1ccc(S(=O)(=O)N2CCOCC2)cc1 | 10 µM (active) | 
Cc1o[nH]c(=O)c1CC[C@H](N)C(=O)O | 10 µM (active) | 
CCOC(=O)N/N=C\c1ccc([N+](=O)[O-])o1 | inactive | 
O=C(N/N=C/c1ccccn1)c1ccco1 | inactive | 
CN=C(NC#N)Nc1ccc(C2=NNC(=O)C[C@@H]2C)cc1 | inactive | 
Cc1cc2nc(C3CCCN(C(=S)Nc4ccccc4)C3)[nH]c2cc1C (stereo not drawn) | inactive | 
NS(=O)(=O)Cc1noc2ccccc12 | inactive | 
O=C(CN(Cc1ccco1)C(=O)c1cccc(Cl)c1)Nc1c(Cl)cc(Cl)cc1Cl | 11.2 µM (active) | 
O=[N+]([O-])c1nccn1C[C@H](O)CN1CCCCC1 |  | 0.319% [at 11.4 µM]
Cc1cc(NC(=O)CSc2nc3ccsc3c(=O)n2CCCCC(=O)O)no1 | inactive | 
COc1cc(-c2nc3ccccn3c2/N=C/c2ccccc2)ccc1O | 14.1 µM (active) | 
O=[N+]([O-])c1cccc2c[nH]nc12 | inactive | 
Cc1ccc(NC(=O)CCc2ccc(S(=O)(=O)NC3CCCCC3)cc2)cc1 | 3.98 µM (active) | 
N/C(=N\O)c1cn([C@@H]2O[C@@H](CO)[C@H](O)[C@@H]2O)c2ncnc(NO)c12 |  | -5.39% [at 11.4 µM]
